# Experimental data from PubChem BioAssay AID485360 (National Center for Advancing Translational Sciences (NCATS), 2010).
# In all, about 230,000 compounds went through this assay and about 1,500 (0.65%) were called active. Not shown: some 3% with an inconclusive outcome. The list comes from a sample in which actives are over-represented; it also holds similar structures and randomly drawn compounds. Values without a mark were called inactive. Calls come from the whole dose curve; as a rule, active = well fitted inhibition curve with a large enough effect; inconclusive = small, poorly fitted or top-dose-only effect; inactive = no such curve, though single readings can be large or run the other way.
# Molecular target: Lethal(3)malignant brain tumor-like protein 1 (Homo sapiens) (UniProt Q9Y468)
# Sequence (Q9Y468 whole entry, looked up): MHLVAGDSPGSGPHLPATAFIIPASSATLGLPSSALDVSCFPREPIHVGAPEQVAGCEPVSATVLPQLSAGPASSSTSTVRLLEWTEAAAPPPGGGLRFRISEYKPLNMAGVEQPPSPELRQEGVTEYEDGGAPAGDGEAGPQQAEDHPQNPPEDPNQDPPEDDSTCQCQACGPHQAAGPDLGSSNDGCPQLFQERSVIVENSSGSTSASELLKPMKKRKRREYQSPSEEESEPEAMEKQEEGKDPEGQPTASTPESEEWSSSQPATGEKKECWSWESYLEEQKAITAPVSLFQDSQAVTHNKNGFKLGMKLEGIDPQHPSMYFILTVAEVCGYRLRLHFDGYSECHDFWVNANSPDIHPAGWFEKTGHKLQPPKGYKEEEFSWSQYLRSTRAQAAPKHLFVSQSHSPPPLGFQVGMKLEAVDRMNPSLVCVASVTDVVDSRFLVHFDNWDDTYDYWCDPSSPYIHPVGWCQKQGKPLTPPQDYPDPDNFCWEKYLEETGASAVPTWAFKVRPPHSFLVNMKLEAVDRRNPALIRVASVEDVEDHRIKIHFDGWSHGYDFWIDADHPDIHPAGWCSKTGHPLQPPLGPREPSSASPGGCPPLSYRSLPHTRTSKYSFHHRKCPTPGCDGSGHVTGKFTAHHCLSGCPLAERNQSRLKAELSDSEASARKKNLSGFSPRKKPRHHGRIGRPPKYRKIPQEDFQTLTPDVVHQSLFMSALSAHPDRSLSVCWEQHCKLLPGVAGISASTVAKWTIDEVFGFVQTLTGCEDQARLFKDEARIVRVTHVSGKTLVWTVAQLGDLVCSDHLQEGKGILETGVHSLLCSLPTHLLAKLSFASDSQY
# Experiment: qHTS Assay for the Inhibitors of L3MBTL1; note: nearly all actives have a fitted effect of over 60% in size
# Conditions: AlphaScreen L3MBTL1–H3K9me1 peptide binding; series mostly up to 57.1 µM; activity, negative = inhibition: at the top concentration
# Outline: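 Displacement of a biotinylated histone H3(1-15) peptide monomethylated at Lys9 (75 nM) from L3MBTL1 (50 nM) was measured by AlphaScreen after a 30 min room-temperature compound incubation; cefsulodin titration served as intraplate control.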
# % is set by controls: 0 for no effect and ±100 for the full control effect; potency is the fitted concentration of half-maximal effect.
Structure (SMILES),"activity, negative = inhibition",Potency
Cn1ccc(=Nc2ccc(NC(=O)c3ccc(N=c4ccn(C)c5ccc([N+](=O)[O-])cc45)cc3)cc2)cc1,,25.1 µM (active)
O=C1c2ccccc2C(=O)c2c1cccc2N1CCN(Cc2ccccc2)CC1,,14.1 µM (active)
CCc1nnc(NC(=O)Cc2cccs2)s1,1.52%,
Cc1ccc(C2(C)NC(=O)N(CC(=O)N3CC(=O)Nc4ccccc43)C2=O)cc1 (stereo unspecified),7.53%,
Oc1ccc(/C=N/Nc2nc(-c3ccccc3F)nc3ccccc23)c(O)c1,-26.6%,
CC(C)(C)OC(=O)NCCCCCNC(=O)c1nc[nH]c1C(=O)NCc1ccccc1,-12.7%,
CCOc1cccc(NC(=O)CC#N)c1,-26.1% [at 11.4 µM],
CCN(CC)S(=O)(=O)c1ccc(N2CCOCC2)c(NC(=O)C(C)Oc2ccc(F)cc2)c1 (stereo unspecified),-4.04%,
C=CCOc1cccc(C2NC(=O)c3ccccc3O2)c1 (stereo unspecified),0.914%,
Cc1ccccc1NC(=O)CN1C(=O)N/C(=C\c2cccn2-c2cccc(C(=O)O)c2)C1=O,,3.55 µM (active)
COC(=O)c1ccc2ccccc2c1OC1OC(CO)C(O)C(O)C1NC(C)=O (stereo unspecified),4.66%,
COCC(=O)N1CCCC(C(=O)c2ccc(C(F)(F)F)cc2)C1 (stereo unspecified),0.665%,
Cc1cc(C)cc(NS(=O)(=O)Cc2ccccc2)c1,0.725%,
O=C(O)c1cccc(N2C(=O)Nc3ccccc3N2O)c1,11.3%,
CCOc1cc(/C=N/O)cc(Br)c1OC,-1.13%,
CCOC(=O)c1sc2nc(C)[nH]c(=O)c2c1C,3.08%,
CC1(c2ccccc2)NC(=O)N(CC(=O)N2CC(=O)Nc3ccccc32)C1=O (stereo unspecified),-2.19%,
CCOc1c(Br)cc(/C=C2\C(=O)N(CCC#N)N=C2C)cc1OC,,14.1 µM (active)
Cc1ccc2nc(-c3ccccc3)cc(C(=O)O)c2c1,-3.25%,
N#CCN(C(=O)COC(=O)C1CC2CCCC(C1)C2=O)c1ccccc1 (stereo unspecified),28.5%,
CCCCN(C(=O)CCNC(=O)NC12CC3CC(CC(C3)C1)C2)c1c(N)n(CCCC)c(=O)[nH]c1=O,20.7%,
O=C1CCCC(O)=C1N=Nc1ccc2ncsc2c1,,25.1 µM (active)
CC[C@@]1(C(=O)OC)N[C@H](CN(C)C(C)=O)[C@@H]2C(=O)N(C)C(=O)[C@@H]21,-2.06%,
CC(C)N(C(=O)CSc1nnc(NC2CC2)s1)c1ccccc1,2.8%,
Cc1csc(=O)n1CC(=O)Nc1ccc(S(C)(=O)=O)cc1,-8.83%,
FC(F)(F)c1nc2ccccc2nc1N/N=C/c1ccc(Cl)cc1,-3.16%,
